Reference: ChEMBL document CHEMBL3988442, “University of Dundee, Small-Polar-MMV Screening Library” (2021)

target: T1, Arginase-2, mitochondrial (Homo sapiens) (UniProt P78540); assay: in vitro enzyme assay to detect the production of urea directly proportional to the activity of Arginase II; type: functional; set-up: scale not given: in the data most compounds retested in dose-response had high values; conditions: 33.3 µM
T1 sequence (whole entry): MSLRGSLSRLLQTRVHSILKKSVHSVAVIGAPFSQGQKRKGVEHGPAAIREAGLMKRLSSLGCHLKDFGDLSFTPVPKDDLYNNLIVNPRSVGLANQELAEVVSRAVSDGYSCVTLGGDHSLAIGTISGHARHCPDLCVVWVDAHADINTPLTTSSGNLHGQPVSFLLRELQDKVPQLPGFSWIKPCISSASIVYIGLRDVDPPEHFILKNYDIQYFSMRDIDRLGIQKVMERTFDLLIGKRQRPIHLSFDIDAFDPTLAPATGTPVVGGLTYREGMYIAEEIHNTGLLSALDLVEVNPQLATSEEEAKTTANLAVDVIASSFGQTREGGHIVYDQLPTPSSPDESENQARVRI

Row | Structure (SMILES) | Percent Effect [%]
1 | Cn1c(Cn2ccnc2)nnc1C1CCN(C(=O)C2(C)CC2)CC1 | -4.39
2 | O=C(c1cnn(-c2ccccc2F)c1)N1CCN(CCO)CC1 | 16.1
3 | O=C(NCCCn1cccn1)C1(c2ccc(Br)cc2)CC1 | 2.73
4 | COCCC(=O)N1CCC2(CN(Cc3ccc(OC)c(F)c3)C2)C1 | 0.399
5 | O=C(c1cccc(S(=O)(=O)NCCCc2ccco2)c1)N1CCOCC1 | 1.82
6 | CC(=O)N1CCN(Cc2csc(-c3cnn(C)c3)n2)CC1 | -1.53
7 | Cc1cnn(CCNCC(=O)NCc2ccccc2)c1 | -4.68
8 | CCCc1cc(NC2CCc3ncnn3C2)n2ncnc2n1 (stereo not given) | -0.455
9 | CC(C)Sc1ncccc1C(=O)NCc1ccc(CS(C)(=O)=O)cc1 | 4.09
10 | CCc1nnc2n1CCN(Cc1ccc3c(c1)OCCO3)C2 | 1.29
11 | Cc1ccc(CN2CC[C@H]3OCC[C@@H](C(=O)NC4CC4)[C@@H]3C2)o1 | 1.59
12 | Cc1nc(C)n(C2CCCN(C(=O)CCc3ccncc3)C2)n1 (stereo not given) | 4.17
13 | CCOC[C@H]1CC[C@H]2[C@H](CCN2C(=O)c2ccncc2F)O1 | 3.72
14 | Cc1ccc(C(=O)NCC2(O)CCOCC2)cc1Br | -2.38
15 | N#Cc1cn(C2CC2)c(=O)n(CC(O)c2ccc(OC(F)F)cc2)c1=O (stereo not given) | 0
16 | O=C(CCc1nc2cccnc2[nH]1)Nc1cccnc1 | -2.29
17 | c1cnnc(NCC2CN(Cc3cccc4c3OCCO4)CCO2)c1 (stereo not given) | -2.13
18 | Cc1cc(N2CCN(Cc3ccc(-c4cc[nH]n4)o3)CC2)cc(C)n1 | 10.9
19 | COc1ccnc(N2CCN(C(=O)CN3CCCC3=O)CC2)n1 | 2.88
20 | N#Cc1ccnc(N2CCN(Cc3cccc(F)c3)CC2)c1 | 3.23

Row | Structure (SMILES) | Percent Effect [%]
21 | O=C(C(CNCc1ccsc1)c1ccccc1)N1CCOCC1 (stereo not given) | 5.52
22 | O=C(CCOc1cccc(F)c1)N1CCCC(n2cncn2)C1 (stereo not given) | 4.95
23 | Cc1nc(C)n(CC2CCCCN2CCCS(=O)(=O)N(C)C)n1 (stereo not given) | 3.33
24 | CCOC(C)c1nc(CN2CCNCC2)cs1 (stereo not given) | -5.24
25 | CC1CCCN(CCNC(=O)c2cncnc2C(C)C)C1 (stereo not given) | 0.442
26 | CC(C)NC(=O)c1sccc1N(C)S(=O)(=O)c1ccc(Cl)cc1 | 11.8
27 | Cc1cc(C)n(C2CCCN(C(=O)c3cnc4onc(C)c4c3)C2)n1 (stereo not given) | 4.84
28 | O=C(CCc1nc2cccnc2[nH]1)NCc1cccnc1 | -0.88
29 | CSCCC(=O)N1CCCC1c1ccsc1 (stereo not given) | -1.32
30 | COc1c(C)cnc(CSc2nnc(C)s2)c1C | 8.33
31 | CCOc1cc(C)nc(N2CCN(C(=O)c3ccc[nH]3)CC2)n1 | 2.77
32 | CC(C)NC(=O)N1CCC(n2ccc(C(F)(F)F)n2)CC1 | -0.909
33 | CC(C)c1nnc2n1CCN(CCCS(=O)(=O)c1ccccc1)C2 | -4.27
34 | Cc1cnn(CC2CN(Cc3nnc(C4CC4)o3)CCO2)c1 (stereo not given) | -4.99
35 | CC(NC(=O)NCCCNS(C)(=O)=O)c1ccncc1 (stereo not given) | -1.5
36 | CS(=O)(=O)CCC(=O)NC1(c2cccc(Br)c2)CC1 | 1.43
37 | Cc1cc(CN2CCN(C(=O)c3sccc3C(C)C)CC2)no1 | 4.84
38 | CC(=O)Nc1ccc(-n2ccc3nc(N4CCCC4)ncc3c2=O)cc1 | 0.88
39 | Cc1nc(C)n(CC2CCCN2CCc2cccs2)n1 (stereo not given) | -2.68
40 | Cc1nn(C)c(C)c1C1CCCN1C(=O)c1ccc(CN(C)C)cc1 (stereo not given) | 0.554

target: T2, Proteasome subunit beta (Trypanosoma cruzi) (UniProt O96673); assay: Trypanosoma cruzi proteasome chymotrypsin-like activity (TcProtChymo) assay.; type: functional; set-up: scale not given: in the data most compounds retested in dose-response had high values; conditions: 9.37 µM
T2 sequence (whole entry): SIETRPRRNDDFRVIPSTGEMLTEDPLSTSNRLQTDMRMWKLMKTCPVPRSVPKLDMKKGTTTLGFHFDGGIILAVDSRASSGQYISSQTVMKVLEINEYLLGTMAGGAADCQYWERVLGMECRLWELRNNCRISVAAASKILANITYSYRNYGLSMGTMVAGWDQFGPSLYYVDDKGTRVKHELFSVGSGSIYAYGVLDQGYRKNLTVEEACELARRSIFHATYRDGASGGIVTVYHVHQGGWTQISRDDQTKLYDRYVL

Row | Structure (SMILES) | Percent Effect [%]
41 | Cn1c(Cn2ccnc2)nnc1C1CCN(C(=O)C2(C)CC2)CC1 | 21
42 | O=C(c1cnn(-c2ccccc2F)c1)N1CCN(CCO)CC1 | 0.698
43 | O=C(NCCCn1cccn1)C1(c2ccc(Br)cc2)CC1 | 10.1
44 | COCCC(=O)N1CCC2(CN(Cc3ccc(OC)c(F)c3)C2)C1 | 6.42
45 | O=C(c1cccc(S(=O)(=O)NCCCc2ccco2)c1)N1CCOCC1 | 5.86
46 | CC(=O)N1CCN(Cc2csc(-c3cnn(C)c3)n2)CC1 | 2.17
47 | Cc1cnn(CCNCC(=O)NCc2ccccc2)c1 | 0.0846
48 | CCCc1cc(NC2CCc3ncnn3C2)n2ncnc2n1 (stereo not given) | 10.1
49 | CC(C)Sc1ncccc1C(=O)NCc1ccc(CS(C)(=O)=O)cc1 | 18
50 | CCc1nnc2n1CCN(Cc1ccc3c(c1)OCCO3)C2 | 7.9
51 | Cc1ccc(CN2CC[C@H]3OCC[C@@H](C(=O)NC4CC4)[C@@H]3C2)o1 | 7.75
52 | Cc1nc(C)n(C2CCCN(C(=O)CCc3ccncc3)C2)n1 (stereo not given) | 6.34
53 | CCOC[C@H]1CC[C@H]2[C@H](CCN2C(=O)c2ccncc2F)O1 | 5.92
54 | Cc1ccc(C(=O)NCC2(O)CCOCC2)cc1Br | 7.07
55 | N#Cc1cn(C2CC2)c(=O)n(CC(O)c2ccc(OC(F)F)cc2)c1=O (stereo not given) | 11.2
56 | O=C(CCc1nc2cccnc2[nH]1)Nc1cccnc1 | 14.1
57 | c1cnnc(NCC2CN(Cc3cccc4c3OCCO4)CCO2)c1 (stereo not given) | 1.18
58 | Cc1cc(N2CCN(Cc3ccc(-c4cc[nH]n4)o3)CC2)cc(C)n1 | 12.7
59 | COc1ccnc(N2CCN(C(=O)CN3CCCC3=O)CC2)n1 | 7.02
60 | N#Cc1ccnc(N2CCN(Cc3cccc(F)c3)CC2)c1 | 9.01

Row | Structure (SMILES) | Percent Effect [%]
61 | O=C(C(CNCc1ccsc1)c1ccccc1)N1CCOCC1 (stereo not given) | 6.49
62 | O=C(CCOc1cccc(F)c1)N1CCCC(n2cncn2)C1 (stereo not given) | 6
63 | Cc1nc(C)n(CC2CCCCN2CCCS(=O)(=O)N(C)C)n1 (stereo not given) | 11.9
64 | CCOC(C)c1nc(CN2CCNCC2)cs1 (stereo not given) | 6.21
65 | CC1CCCN(CCNC(=O)c2cncnc2C(C)C)C1 (stereo not given) | 8.25
66 | CC(C)NC(=O)c1sccc1N(C)S(=O)(=O)c1ccc(Cl)cc1 | 13.1
67 | Cc1cc(C)n(C2CCCN(C(=O)c3cnc4onc(C)c4c3)C2)n1 (stereo not given) | 4.77
68 | O=C(CCc1nc2cccnc2[nH]1)NCc1cccnc1 | 15.5
69 | CSCCC(=O)N1CCCC1c1ccsc1 (stereo not given) | 18.8
70 | COc1c(C)cnc(CSc2nnc(C)s2)c1C | 4.53
71 | CCOc1cc(C)nc(N2CCN(C(=O)c3ccc[nH]3)CC2)n1 | 3.23
72 | CC(C)NC(=O)N1CCC(n2ccc(C(F)(F)F)n2)CC1 | 5.32
73 | CC(C)c1nnc2n1CCN(CCCS(=O)(=O)c1ccccc1)C2 | 7.94
74 | Cc1cnn(CC2CN(Cc3nnc(C4CC4)o3)CCO2)c1 (stereo not given) | -1.26
75 | CC(NC(=O)NCCCNS(C)(=O)=O)c1ccncc1 (stereo not given) | 8.4
76 | CS(=O)(=O)CCC(=O)NC1(c2cccc(Br)c2)CC1 | 15
77 | Cc1cc(CN2CCN(C(=O)c3sccc3C(C)C)CC2)no1 | 1.86
78 | CC(=O)Nc1ccc(-n2ccc3nc(N4CCCC4)ncc3c2=O)cc1 | 3.14
79 | Cc1nc(C)n(CC2CCCN2CCc2cccs2)n1 (stereo not given) | 25.4
80 | Cc1nn(C)c(C)c1C1CCCN1C(=O)c1ccc(CN(C)C)cc1 (stereo not given) | 11.1
